# Laboratory results as given in the supplement of paper PMC12282887.
# ± gives the standard deviation of the averaged measurements.
# What was measured:
# Experiment in all cases: promoter activity interaction Z-score (Lux/OD deviation from empty-vector control); higher = stronger promoter induction by the compound
# [1] = tested on: E. coli BW25113 robp lux reporter
# Procedure, shortened: (§1)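 E. coli BW25113 luxCDABE reporter strains grew at 37°C in 40 µl LB Lennox in 384-well plates, with OD600 and luminescence read every 30 min for 12 h. After integration over 0–8 h for wild type or 1–9 h for deletion strains, wells under 10% of the median growth value were removed. Each score is the Z-transformed residual of growth-normalised luminescence fitted against a control.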
# [2] = tested on: E. coli BW25113 soxSp lux reporter
# Procedure, shortened: as §1
# [3] = tested on: E. coli BW25113 tolCp lux reporter
# Procedure, shortened: as §1
# [4] = 0.25 µg/ml, genetic background: ΔmarA
# [5] = 0.25 µg/ml, genetic background: Δrob
# [6] = 0.25 µg/ml, genetic background: ΔsoxS
# [7] = 0.5 µg/ml, genetic background: wild type
# [8] = 0.5 µg/ml, genetic background: ΔmarA
# [9] = 0.5 µg/ml, genetic background: Δrob
# [10] = 0.5 µg/ml, genetic background: ΔsoxS
# [11] = 1 µg/ml, genetic background: wild type
# [12] = 1 µg/ml, genetic background: ΔmarA
# [13] = 1 µg/ml, genetic background: Δrob
# [14] = 1 µg/ml, genetic background: ΔsoxS
# [15] = 2 µg/ml, genetic background: wild type
# [16] = 2 µg/ml, genetic background: ΔmarA
# [17] = 0.25 µg/ml, genetic background: wild type
# [18] = 2 µg/ml, genetic background: Δrob
# [19] = 2 µg/ml, genetic background: ΔsoxS
smiles,measurement,setting,value
CC1(C)S[C@@H]2[C@H](NC(=O)[C@H](N)c3ccc(O)cc3)C(=O)N2[C@H]1C(=O)O [Amoxicillin],promoter activity interaction Z-score,[1]; [4],-0.028 ± 0.04
same,promoter activity interaction Z-score,[1]; [5],-0.226 ± 0.034
same,promoter activity interaction Z-score,[1]; [6],-0.349 ± 0.75
same,promoter activity interaction Z-score,[1]; [7],0.699 ± 0.03
same,promoter activity interaction Z-score,[1]; [8],-0.354 ± 0.23
same,promoter activity interaction Z-score,[1]; [9],0.168 ± 0.52
same,promoter activity interaction Z-score,[1]; [10],-0.698 ± 0.12
same,promoter activity interaction Z-score,[1]; [11],-0.0437 ± 0.14
same,promoter activity interaction Z-score,[1]; [12],-0.0839 ± 0.86
same,promoter activity interaction Z-score,[1]; [13],0.396 ± 1.2
same,promoter activity interaction Z-score,[1]; [14],-1.05 ± 0.49
same,promoter activity interaction Z-score,[1]; [15],-1.64
same,promoter activity interaction Z-score,[1]; [16],0.17
same,promoter activity interaction Z-score,[2]; [17],0.174 ± 0.46
same,promoter activity interaction Z-score,[2]; [4],-0.165 ± 0.13
same,promoter activity interaction Z-score,[2]; [5],0.236 ± 0.24
same,promoter activity interaction Z-score,[2]; [6],-0.199 ± 0.15
same,promoter activity interaction Z-score,[2]; [7],0.319 ± 0.15
same,promoter activity interaction Z-score,[2]; [8],-0.00956 ± 0.1
same,promoter activity interaction Z-score,[2]; [9],0.0715 ± 0.076
same,promoter activity interaction Z-score,[2]; [10],-0.424 ± 0.15
same,promoter activity interaction Z-score,[2]; [11],0.0777 ± 0.017
same,promoter activity interaction Z-score,[2]; [12],-0.259 ± 0.12
same,promoter activity interaction Z-score,[2]; [13],0.156 ± 0.14
same,promoter activity interaction Z-score,[2]; [14],-0.361 ± 0.23
same,promoter activity interaction Z-score,[2]; [15],0.325 ± 0.57
same,promoter activity interaction Z-score,[2]; [16],-0.389 ± 0.55
same,promoter activity interaction Z-score,[2]; [18],0.0112 ± 0.1
same,promoter activity interaction Z-score,[2]; [19],0.999 ± 0.21
same,promoter activity interaction Z-score,[3]; [17],0.312 ± 0.33
same,promoter activity interaction Z-score,[3]; [4],-0.1 ± 0.033
same,promoter activity interaction Z-score,[3]; [5],0.375 ± 1
same,promoter activity interaction Z-score,[3]; [6],-0.105 ± 0.3
same,promoter activity interaction Z-score,[3]; [7],0.531 ± 0.051
same,promoter activity interaction Z-score,[3]; [8],0.00734 ± 0.28
same,promoter activity interaction Z-score,[3]; [9],0.919 ± 0.041
same,promoter activity interaction Z-score,[3]; [10],-0.655 ± 0.93
same,promoter activity interaction Z-score,[3]; [11],0.148 ± 0.45
same,promoter activity interaction Z-score,[3]; [12],-0.404 ± 0.22
same,promoter activity interaction Z-score,[3]; [13],0.949 ± 0.14
same,promoter activity interaction Z-score,[3]; [14],-0.0133 ± 0.46
same,promoter activity interaction Z-score,[3]; [15],0.917 ± 0.13
same,promoter activity interaction Z-score,[3]; [16],-0.67 ± 0.039
same,promoter activity interaction Z-score,[3]; [18],0.283 ± 0.8
same,promoter activity interaction Z-score,[3]; [19],-0.752 ± 0.58
